SMILES strings stand for the structures. Hit rate of the full screen: of about 360,000 compounds, about 2,900 (0.81%) were called active.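 Rule for the calls: active = inhibition above the mean inhibition across every tested compound plus 3 SD (cut at about 22% in these data); inactive = the rest.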 The full list was thinned out, with actives kept by preference.

For 25 compounds, inhibition results are on record in PubChem BioAssay AID602281 (The Scripps Research Institute Molecular Screening Center, 2012).

Perilipin-5 (Homo sapiens) + 1-acylglycerol-3-phosphate O-acyltransferase ABHD5 (Homo sapiens), sequence (Q00G26 whole entry, looked up): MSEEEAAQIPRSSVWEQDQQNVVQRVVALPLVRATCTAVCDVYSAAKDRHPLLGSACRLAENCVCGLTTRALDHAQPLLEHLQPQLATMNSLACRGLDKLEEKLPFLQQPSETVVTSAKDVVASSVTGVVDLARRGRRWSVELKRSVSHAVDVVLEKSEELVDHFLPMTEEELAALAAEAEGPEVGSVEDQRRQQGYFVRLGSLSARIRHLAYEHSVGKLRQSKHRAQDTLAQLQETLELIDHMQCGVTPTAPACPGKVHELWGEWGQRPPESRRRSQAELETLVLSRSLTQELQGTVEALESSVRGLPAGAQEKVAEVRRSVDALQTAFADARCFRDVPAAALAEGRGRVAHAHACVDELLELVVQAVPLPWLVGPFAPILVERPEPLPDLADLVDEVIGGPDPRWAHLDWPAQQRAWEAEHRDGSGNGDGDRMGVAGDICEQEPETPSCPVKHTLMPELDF
Perilipin-5 (Homo sapiens) + 1-acylglycerol-3-phosphate O-acyltransferase ABHD5 (Homo sapiens), sequence (Q8WTS1 whole entry, looked up): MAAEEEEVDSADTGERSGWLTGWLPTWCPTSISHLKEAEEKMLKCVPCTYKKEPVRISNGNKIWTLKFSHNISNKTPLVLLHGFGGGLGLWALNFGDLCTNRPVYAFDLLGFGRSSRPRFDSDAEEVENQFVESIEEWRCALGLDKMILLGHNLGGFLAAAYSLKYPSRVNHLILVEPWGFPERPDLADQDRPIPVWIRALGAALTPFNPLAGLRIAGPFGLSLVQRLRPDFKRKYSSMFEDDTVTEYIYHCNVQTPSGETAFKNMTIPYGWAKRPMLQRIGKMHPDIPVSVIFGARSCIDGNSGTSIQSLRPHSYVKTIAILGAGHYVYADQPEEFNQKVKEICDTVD

The assay addresses Perilipin-5 (Homo sapiens) + 1-acylglycerol-3-phosphate O-acyltransferase ABHD5 (Homo sapiens) (UniProt Q00G26+Q8WTS1). The experiment in a line: ABHD5-PLIN5 interaction inhibitors, primary screen, cell lysate, split luciferase complementation, luminescence (AID 602281).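 Note: 0% = DMSO only wells and the 100% control is not disclosed.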 The conditions noted are these: Split G. princeps luciferase complementation, 4 h, at 4 µM, stronger effect = higher value.
Take `O=c1[nH]c(=O)n(CCc2ccc(F)cc2)c(O)c1/C=N/N1CCCCC1`: the inhibition – broadly, the drop in the measured response relative to a control, in per cent – is -2.89% (inactive).
On to `CCC(=O)CC(c1ccc([N+](=O)[O-])cc1)c1c(O)c2ccccc2oc1=O` (stereo not given), for which the inhibition is 5.29% (inactive).
Turning to `CCc1nnc(NS(=O)(=O)c2ccc(N=Cc3c(O)n(-c4ccccc4)c(=O)[nH]c3=O)cc2)s1`, the inhibition was 24.9% (active).
Turning to `O=c1[nH]c(=O)n(-c2ccc(F)cc2)c(O)c1C=NCCN1CCCCC1`, the inhibition was -4.1% (inactive).
For `CCN1CC2C3CCC(C)(O3)C2C1` (stereo not given), the inhibition was 4.06% (inactive).
As to `COc1ccccc1N1CCN(C(CNC(=O)Oc2ccccc2)c2cccnc2)CC1` (stereo not given), the inhibition was 0.85% (inactive).
As to `O=C(COC(=O)c1ccccc1)Nc1ccc(Cl)cc1C(=O)c1ccccc1`, the inhibition was 7.59% (inactive).
As for `CCc1cccc2c(C#N)cn(CC(=O)N3CCOCC3)c12`, the inhibition was 1.5% (inactive).
Take `Cc1ccc(Cn2c(C)c3cnn(CC(=O)N4CCC5(CC4)OCCO5)c(=O)c3c2C)cc1`: the inhibition is 9.7% (inactive).
Consider `N#Cc1ccc(Cn2cc(C(=O)c3ccco3)c3ccccc32)cc1`, for which the inhibition was 5.75% (inactive).
Take `Cc1ccc(N2C(=O)NC(=O)C(CCc3ccncc3)(Cc3cccc(Cl)c3Cl)C2=O)cc1` (stereo not given): the inhibition was -2.62% (inactive).
Consider `CCOC(=O)[C@]12Cc3ccccc3[C@H]1N(C1CCCCC1)C(=O)c1cc(OC)ccc12`, for which the inhibition is 39.6% (active).
Turning to `CN(C)CC1Oc2ccccc2OC1(O)c1ccccc1` (stereo not given), the inhibition is 46.5% (active).
For the compound `Cc1ccc(-c2cc(C(=O)N3CCC4(CC3)OCCO4)no2)cc1`, the inhibition is -2.79% (inactive).
`Cc1cccc(N2C(=O)NC(=O)/C(=C\c3cnn(-c4ccccc4)c3)C2=O)c1`: the inhibition was 55.1% (active).
Next, `COc1ccc(N=Cc2c(O)n(C)c(=O)[nH]c2=O)cc1`: -7.01% (inactive); `CCOC(=O)[C@]12Cc3cc(OC)ccc3[C@H]1N(C(C)C)C(=O)c1ccccc12`: 14.9% (inactive).
With `Cc1ccc(C)c(NC2=NCCCS2)c1`, the inhibition is 7.47% (inactive).
With `C=CCN1C(=O)C2(C(C(=O)OCC)=C(N)Oc3c2c(=O)oc2ccccc32)c2ccccc21` (stereo not given), the inhibition is -7.25% (inactive).
Take `CC(C)N(CC#CCC1(O)c2ccccc2-c2ccccc21)C(C)C`: the inhibition was 3.81% (inactive).
As to `CC1CCC(N(C)C2CCN(C)CC2)CC1` (stereo not given), the inhibition is -5.21% (inactive).
`COc1ccc(CN2C(=O)NC(=O)/C(=C\c3ccc(OC)c(OC)c3OC)C2=O)cc1`: the inhibition is 23.3% (active).
As to `Cc1ccc(S(=O)(=O)N(C)c2ccc(C(=O)NCC3(N(C)C)CCCCC3)cc2)cc1`, the inhibition was 0.68% (inactive).
Turning to `C=CCN1C(=O)NC(=O)/C(=C/c2ccc(OCC(=O)Nc3ccc(C)cc3)cc2)C1=O`, the inhibition is 15.7% (inactive).
Then `CCOC(=O)CNC(=O)N1Cc2cc(N3CCCCC3)ccc2-n2nncc2C1`, with 5.92% (inactive).
